Experimental findings from PubChem BioAssay (NCATS) are described below.

A number with no mark means an inactive call. Calls come from the whole dose curve; as a rule, active = well fitted curve in the direction sought with a large enough effect; inconclusive = small, poorly fitted or top-dose-only effect, or effect the other way, or another doubt; inactive = no such curve, though single readings can be large or run the other way.

The experiment is described as follows: Inducers of the Endoplasmic Reticulum Stress Response (ERSR) in human glioma: Validation (AID 504836). Note: 0% is about no effect. The settings on record: human glioma cells, ER stress response reporter; series mostly up to 38.3 µM; activation: at the top concentration. The text has this: Primary protein unfolding takes place for many diseases, including diabetes and hypoxia, , and triggers a reaction in the cells called ER stress response (ERSR). ). ERSR is designed as a repair mechanism, but ultimately leads to cell death via apoptosis if conditions triggering protein unfolding persist (1). The molecular clue to ERSR activation is the enhancement of the expression of key molecular chaperones, including the glucose regulated protein (GRP) 78. GRP78 is the main sensor for protein folding and the main actuator of the ERSR.
In a collaboration between the Southern Research Institute and the NIH Chemical Genomics Center, a cell based screen was developed that reliably uses GRP78 as a sensor to identify small molecules as inducers of ERSR. In resting conditions, GRP78 binds proteins and acts as a natural repressor. Once unfolded proteins are present in the ER, GRP78 releases some of the repressors and binds to the unfolded proteins. The release of the repressors executes the ERSR program. Using a human glioma cell line in a miniaturized, luminescent format, a high-throughput screen was developed to identify actuators of the ERSR.
(1) Soboloff, J. and S. A. Berger (2002). "Sustained ER Ca2+ depletion suppresses protein synthesis and induces activation-enhanced cell death in mast cells." J Biol Chem 277(16): 13812-20.
NIH Chemical Genomics Center [NCGC]
NIH Molecular Libraries Probe Centers Network [MLPCN]
Assay Submitter (PI): Maurizio Grimaldi, Southern Research Institute
Stable transfected human glioma cell line, U87-MG, are dispensed at density 1000 cells/well into Greiner white solid bottom 1536-well assay plates. Compounds are transferred via Kalypsys pin tool equipped with 1536-pin array (10nl slotted pins, V&P Scientific, San Diego, CA). The assay plates will be incubated for 16 hours and developed by adding appropriate quantities of the Promega Bright Glo reagent. The plates will be incubated at room temperature for 10 minutes prior to being transferred into a ViewLux high-throughput CCD imager (PerkinElmer), wherein end-point measurements of luminescence are acquired.
As for `OCCN1CCN(CCCN2c3ccccc3C=Cc3ccccc32)CC1`, the “activation” value is 0.534%. The value for `C#CCN(C)CCCOc1ccc(Cl)cc1Cl` was 2.76%.

In the case of `O=C(CCCN1CCC(O)(c2cccc(C(F)(F)F)c2)CC1)c1ccc(F)cc1`, the “activation” value was -2.64%.

With `Cc1ccc(=O)n(-c2ccccc2)c1`, the “activation” value was -1.97%.

Consider `COCCOC(=O)C1=C(C)NC(C)=C(C(=O)OC/C=C/c2ccccc2)C1c1cccc([N+](=O)[O-])c1` (stereo not given), for which the “activation” value is -1.87%. To `CC1=C(CC(=O)O)c2cc(F)ccc2/C1=C\c1ccc(S(C)(=O)=O)cc1` belongs -2.22%. The value for `CN(C)C(=O)Oc1cccc([N+](C)(C)C)c1` was 0.849%. To `CCc1cccc(N(C)C(N)=Nc2cccc3ccccc23)c1` belongs -4.82%. On to `COc1ccccc1N1CCN(CCCNc2cc(=O)n(C)c(=O)n2C)CC1`, for which the “activation” value is -4.61%. The value for `C[C@]12C=CC(=O)C=C1CC[C@H]1[C@@H]3C[C@@H](O)[C@](O)(C(=O)CO)[C@@]3(C)C[C@H](O)[C@@]12F` was -4.21%; that for `CCN(CC)CCOCCOC(=O)C1(c2ccccc2)CCCC1` was -3.67%; that for `CN1CCC(=C2c3ccccc3CC(=O)c3sccc32)CC1` was -2.48%. Consider `Cc1ccc(N(CC2=NCCN2)c2cccc(O)c2)cc1`, for which the “activation” value is 0.0677%.

For `COc1nc(C)nc(Cl)c1NC1=NCCN1`, the “activation” value is -0.743%. To `Clc1ccccc1C(c1ccccc1)(c1ccccc1)n1ccnc1` belongs -3.54%.

In the case of `Cn1cnc2c1c(=O)[nH]c(=O)n2C`, the “activation” value is -4.56%. The value for `OCc1cc(C(O)CNCCCCCCOCCCCc2ccccc2)ccc1O` (stereo not given) was -2.89%; that for `O=C(c1ccc(F)cc1)C1CCN(CCn2c(=O)[nH]c3ccccc3c2=O)CC1` was -3.57%; that for `COC(=O)C1=C(C)NC(C)=C(C(=O)OC(C)(C)CN(C)CCC(c2ccccc2)c2ccccc2)C1c1cccc([N+](=O)[O-])c1` (stereo not given) was -3.35%. `O=C(O)CN(CCOCCOCCN(CC(=O)O)CC(=O)O)CC(=O)O`: the “activation” value is -4.55%. The value for `CNC[C@H](O)c1ccc(O)c(O)c1` was -2.6%. The value for `Cc1cc(C(C)(C)C)cc(C)c1CC1=NCCN1` was -2.41%. The value for `Clc1ccc(Cn2c(CN3CCCC3)nc3ccccc32)cc1` was -1.57%; that for `NS(=O)(=O)c1cc2c(cc1Cl)NCNS2(=O)=O` was -4.25%; that for `C#CCN(C)Cc1ccccc1` was -4.31%. Turning to `CC1=C(C)C(=O)C(CCCCC#CCCCC#CCO)=C(C)C1=O`, the “activation” value is 0.948%. As for `C[n+]1cc2c3c(ccc2c2ccc4cc5c(cc4c21)OCO5)OCO3`, the “activation” value is -11.7%. For `CC(=O)[C@@]1(O)CC[C@H]2[C@@H]3CCC4=CC(=O)CC[C@]4(C)[C@H]3CC[C@@]21C`, the “activation” value is -0.676%.

On to `COc1cc2c(cc1OC)-c1cc(=Nc3c(C)cc(C)cc3C)n(C)c(=O)n1CC2`, for which the “activation” value was -1.9%. `NC(N)=NCCC[C@H](N)C(=O)O`: the “activation” value is -4.29%. The value for `CN(C)C/C=C(/c1ccc(Br)cc1)c1cccnc1` was -4.95%. To `CCCCNc1c(C(=O)OCC)c(C)nc2c1cnn2CC` belongs -1.43%; to `NC(N)=NC(=O)c1nc(Cl)c(N)nc1N`, 1%; to `COCC(=O)O[C@]1(CCN(C)CCCc2nc3ccccc3[nH]2)CCc2cc(F)ccc2[C@@H]1C(C)C`, -6.25%. Regarding `Oc1ccc(O)cc1`, the “activation” value was 3.38%. `CCN(CC)CCCC(C)Nc1c2ccc(Cl)cc2nc2ccc(OC)cc12` (stereo not given): the “activation” value is 4.86%. To `CCCn1cnc2c1c(=O)n(CCCCC(C)=O)c(=O)n2C` belongs -1.37%; to `O=C(O)CP(=O)(O)O`, -2.79%. The value for `CC(N)C(=O)OC(C)(C)Cc1ccc(Cl)cc1` (stereo not given) was -1.5%; that for `Cc1cccc(C)c1NC(=O)C(C)N` (stereo not given) was -1.47%.
